Outcome and AC50 data for 40 molecules are collected here from PubChem BioAssay (EPA / NIEHS).

Active and inactive are the calls of the source. Rule for the calls: active = hit-call score of the fitted dose curve at least 0.9, where 1 is the maximum; inactive = score below 0.9.

As a reminder, the AC50 is the concentration giving half of the maximal activity seen.

The target of this assay is Hepatocyte nuclear factor 3-beta (Homo sapiens) (UniProt Q9Y261). As to the kind of experiment: ATG_FoxA2_CIS: Attagene CIS-FACTORIAL HepG2 Assay for human Forkhead box A2 (FOXA2) (AID 2282942). Particulars: HepG2 cis-reporter transcription factor activity, 24 h; actives raise or lower the signal. The method, then: ATG_CIS is a cell-based, multiplexed-readout assay that uses HepG2, a human liver cell line, with measurements taken at 24 hours after chemical dosing in a 24-well plate.ATG_FoxA2_CIS is one of 52 assay component(s) measured or calculated from the ATG_CIS assay. It is designed to make measurements of mRNA induction, a form of inducible reporter, as detected with fluorescence intensity signals by Reverse transcription polymerase chain reaction (RT-PCR) and Capillary electrophoresis technology.Data from the assay component ATG_FoxA2_CIS was analyzed into 1 assay endpoint. This assay endpoint, ATG_FoxA2_CIS, was analyzed with bidirectional fitting relative to DMSO as the negative control and baseline of activity. Using a type of inducible reporter, measures of mRNA for gain or loss-of-signal activity can be used to understand the reporter gene at the transcription factor-level as they relate to the gene FOXA2. Furthermore, this assay endpoint can be referred to as a primary readout, because this assay has produced multiple assay endpoints where this one serves a reporter gene function. To generalize the intended target to other relatable targets, this assay endpoint is annotated to the dna binding intended target family, where the subfamily is forkhead box protein.
Hepatocyte nuclear factor 3-beta (Homo sapiens), sequence (Q9Y261 whole entry, looked up): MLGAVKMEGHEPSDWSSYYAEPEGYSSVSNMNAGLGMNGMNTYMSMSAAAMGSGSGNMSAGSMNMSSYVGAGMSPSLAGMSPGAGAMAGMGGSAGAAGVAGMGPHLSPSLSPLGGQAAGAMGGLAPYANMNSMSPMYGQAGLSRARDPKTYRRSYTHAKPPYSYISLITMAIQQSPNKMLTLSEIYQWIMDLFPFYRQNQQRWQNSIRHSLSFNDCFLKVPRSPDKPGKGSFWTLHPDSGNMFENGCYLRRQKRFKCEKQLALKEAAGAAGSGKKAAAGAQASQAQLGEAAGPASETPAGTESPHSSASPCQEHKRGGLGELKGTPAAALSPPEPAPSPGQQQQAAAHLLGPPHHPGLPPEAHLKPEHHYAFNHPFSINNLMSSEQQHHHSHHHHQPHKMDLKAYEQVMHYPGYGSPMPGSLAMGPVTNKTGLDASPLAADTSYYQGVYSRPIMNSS
Human liver HepG2 cells are transiently transfected with multiple reporter transcription units (MRTUs) in 6-well plates using FuGene 6 reagent (Roche; 3 ml FuGene/1 mg DNA). The MRTU constructs are regulated by a cis-regulating element (promoter). […] A major difference between the CIS and TRANS system is that in CIS activities of endogenous TFs are measured, whereas the TRANS assay evaluates changes in activities of exogenous, chimeric NR-Gal4 proteins. […] At the end of 24 hour incubation, total RNA was isolated using TriZol reagent (Invitrogen). The isolated RNA is then reverse-transcribed using oligo(dT) primer and Mo-MLV reverse transcriptase (Invitrogen) with DNAse I (Ambion) treatment for 30 min. The one-tenth of the produced cDNA was amplified by PCR using Taq DNA polymerase (Invitrogen) and two reporter sequence-specific primers. The PCR products were fluorescently labeled by primer extension with 6-arboxyfluorescein (6-FAM) 5'-labeled reporter sequence-specific primer (2 min at 95 C, 20 s at 68 C and 10 min at 72 C) and these products were digested with 5U of HpaI (New England Biolabs) for 2h at 37 C. The fragments were purified using Qiaquick PCR columns (Qiagen), analyzed on an ABI 3130xL genetic analyzer (Applied Biosystems) with peak positions identified by using a set of X-rhodamine (ROX)-labeled MapMarker1000 molecular weight standards (BioVentures). The raw capillary electrophoresis data was processed using Attagraph software (Attagene).
As for `O=C(NC(=O)c1c(F)cccc1F)Nc1ccc(Cl)cc1`, the call was inactive. As to `Cc1ccc2nc3sc(=O)sc3nc2c1`, the AC50 was 11.9 µM (active). For `CC(C)[C@H](C(=O)OC(C#N)c1cccc(Oc2ccccc2)c1)c1ccc(OC(F)F)cc1` (stereo not given in full), the outcome was inactive. Same read-out and setting: as for `CCC[N+](CCC)(CCC)CCC`, the entry is “inactive”. On to `O=C(CBr)c1ccc(O)cc1`, for which the molecule was classed as inactive. As for `CCCCCCCCCCCCc1cccc(S(=O)(=O)O)c1`, the call was inactive. For the molecule `CNC(=O)CSP(=O)(OC)OC`, the call was inactive. Take `Cc1cc(Cl)ccc1O`: the molecule was classed as inactive. Still for that read-out and setting: as for `Clc1cccc(Cl)c1Cl`, the entry is “inactive”; as for `Nc1ncn[nH]1`, “inactive”; as for `CCOc1cc(C=O)ccc1O`, “inactive”. Same read-out and setting: as for `BrCCCCBr`, the entry is “inactive”; as for `O=NN1CCOCC1`, “inactive”; as for `OC(c1ccc(Cl)cc1)(c1ccc(Cl)cc1)c1cccnc1`, “inactive”.

In the case of `Cc1cc(C(F)(C(F)(F)F)C(F)(F)F)ccc1NC(=O)c1cccc(I)c1C(=O)NC(C)(C)CS(C)(=O)=O`, the molecule was classed as inactive. Still for that read-out and setting: as for `C=CCN=C=S`, the entry is “inactive”; as for `CN(C)C(=S)S`, “inactive”.

Take `CCOP(=S)(OCC)SCS(=O)(=O)C(C)(C)C`: the call was inactive. `O=[N+]([O-])c1c2ccccc2cc2ccccc12`: the molecule was classed as inactive.

For the molecule `O=C(NC(=O)c1c(F)cccc1F)Nc1cc(Cl)c(Oc2ncc(C(F)(F)F)cc2Cl)c(Cl)c1`, the molecule was classed as inactive. The same measure, in the same setting: in the case of `CC(C)(C)c1ccccc1O` it was “inactive”; in that of `Nc1cccnc1`, “inactive”. For `CCOP(=O)(OCC)SCCSCC`, the result was inactive. For `CCN(N=O)C(N)=O`, the call was inactive. `COCCl`: the call was inactive. Turning to `C#CCOC(=O)/C=C(C)/C=C/CC(C)CCCC(C)C` (stereo not given), the call was inactive. Turning to `OC(Cc1ccccc1Cl)(Cn1cncn1)C1(Cl)CC1` (stereo not given), the call was inactive. The same measure, in the same setting: in the case of `O=S(=O)(F)C(F)(F)C(F)(F)C(F)(F)C(F)(F)F` it was “inactive”. Take `CCOP(=S)(OCC)OP(=S)(OCC)OCC`: the result was inactive. `O=c1nc(O)n(Cl)c(=O)n1Cl`: the molecule was classed as inactive. With `Brc1ccc(Oc2c(Br)cc(Br)cc2Br)c(Br)c1`, the molecule was classed as inactive. Still for that read-out and setting: as for `C=CCc1ccccc1O`, the entry is “inactive”; as for `O=NN1CCCCCCC1`, “inactive”. For `c1cc[c]([Sb]([c]2ccccc2)[c]2ccccc2)cc1`, the molecule was called inactive. `Fc1cccc(Cl)c1CCl`: the outcome was inactive. As to `C=CCCl`, the result was inactive. For the molecule `CC(C)N(C(=O)CCl)c1ccccc1`, the molecule was classed as inactive.

Turning to `OC[P+](CO)(CO)CO`, the molecule was called inactive. Turning to `C=CC(F)(C(F)(F)F)C(F)(F)C(F)(F)F` (stereo not given), the molecule was called inactive. Still for that read-out and setting: in the case of `CCCCCCCCCCCCN(C)C` it was “inactive”.
